Compound activity deposited in PubChem BioAssay by several laboratories.
Rv3671c protease – Rv3671c (M. tuberculosis) protease inhibition; P9WHR9; inhibition, % at 5.96 µM; 0.048% of 320,000 active; AID 2606; in the data active = inhibition above about 38%;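 also: extracellular domain of Rv3671c used as enzyme; 0% = enzyme with DMSO and 100% = no enzyme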
Target sequence (P9WHR9 whole entry, looked up, the tested form may be a part): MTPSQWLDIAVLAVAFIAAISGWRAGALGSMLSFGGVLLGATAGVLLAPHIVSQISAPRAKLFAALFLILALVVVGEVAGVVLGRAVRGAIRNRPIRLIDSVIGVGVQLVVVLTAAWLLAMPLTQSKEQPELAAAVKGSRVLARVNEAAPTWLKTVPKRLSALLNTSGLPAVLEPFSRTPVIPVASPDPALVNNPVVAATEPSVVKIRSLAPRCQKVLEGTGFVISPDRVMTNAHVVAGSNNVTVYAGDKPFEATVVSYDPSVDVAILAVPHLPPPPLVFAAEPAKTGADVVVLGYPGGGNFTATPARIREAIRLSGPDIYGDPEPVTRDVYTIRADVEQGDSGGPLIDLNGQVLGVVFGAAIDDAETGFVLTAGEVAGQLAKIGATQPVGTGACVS
GDH-TPI inh – counter-screen for M. tuberculosis FBA inhibitors: GDH-TPI coupled enzymes. GDH-TPI coupled enzyme counterscreen, NADH absorbance. inhibition, % at 4.8 µM. 1.2% of 360,000 active. AID 588335; in the data active = inhibition above about 30%;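 also: 0% = DMSO wells and 100% = wells lacking the enzyme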
FadD28 FP inh – M. tuberculosis FadD28 bisubstrate binding inhibition. FadD28 bisubstrate probe binding, fluorescence polarization. inhibition, % at 12.5 µM. 0.22% of 360,000 active. AID 588549; in the data active = inhibition above about 8.5%, passing the limit was not always enough; inconclusive = no clear call, values can overlap the other calls
Mtb hypoxia rep – inhibitors of hypoxia-regulated fluorescent reporter in Mycobacterium tuberculosis; M. tuberculosis hypoxia-regulated fluorescent reporter, fluorescence; fluorescence inhibition, % (concentration not given with the values); 0.1% of 300,000 active; AID 1159583; in the data active = fluorescence inhibition mostly above about 23%, no sharp cut-off; inactive = mostly below about 17%
Mtb FBA inh – inhibitors of M. tuberculosis fructose-bisphosphate aldolase; P9WQA3; purified M. tuberculosis FBA, fluorescence read-out; inhibition, % at 1 µM; 2.3% of 360,000 active; AID 588726; in the data active = inhibition above about 27%;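 also: 0% = vehicle and 100% = reference inhibitor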
UGM FP inh – Mtb UDP-galactopyranose mutase inhibition; 0.06% of 320,000 active; inhibition, % at 10 µM; purified UGM, fluorescence polarization probe displacement; AID 504406; P9WIQ1; in the data active = inhibition above about 10%, passing the limit was not always enough; inconclusive = no clear call, values can overlap the other calls
The depositor's hits bear a star; ? = inconclusive; nt = no result shown; + = active, no number. Shown are actives, neighbours in structure and some others; about 3.5% of the full set was active somewhere.

SMILES	Rv3671c protease	GDH-TPI inh	FadD28 FP inh	Mtb hypoxia rep	Mtb FBA inh	UGM FP inh
O=C(/C=C/Nc1cccc([N+](=O)[O-])c1)c1ccco1	6	35*	-1	16	-2	-1
NC(=S)NN=Cc1ccc(-c2ccc(S(=O)(=O)Nc3ncccn3)cc2)o1	10	33*	23*	7	20	nt
COC(C(=O)NN=C(C)CC(=O)Nc1ccc(Cl)cc1C)c1ccccc1 (stereo not given)	nt	nt	nt	9	nt	nt
O=C(NN=Cc1c[nH]c2ccccc12)c1cc(Br)ccc1O	nt	nt	nt	3	nt	nt
COc1ccc2cc(C(=O)/C=C/c3cc(OC)c(OC)c(OC)c3)ccc2c1	-15	16	-1	0	1	2
C/C(C=NNC(=O)C(O)c1ccccc1)=C\c1ccccc1 (stereo not given)	nt	nt	nt	-4	nt	nt
Cc1ccc(C)n1-c1nccc(-c2cccs2)n1	6	-5	1	7	161*	0
CCOC(=O)CCc1c(C)c2ccc3c(c2oc1=O)CN(CCCO)CO3	-7	14	-1	5	+	-2
CC(=O)C(=NNc1ccccc1[N+](=O)[O-])N1CCCc2ccccc21	nt	nt	nt	9	nt	nt
CC1CCN(C(=O)CSc2nc(N)c3c4c(sc3n2)CN(C)CC4)CC1	nt	11	-2	5	31*	nt
N#Cc1nc(-c2ccc(OCc3ccccc3)cc2)oc1NCCN1CCOCC1	3	nt	nt	4	nt	2
O=C(NCc1ccco1)c1ccc(=O)oc1	-1	50*	0	nt	-1	-1
COc1cc(/C=N/NC(=O)C(=O)NCc2ccco2)cc(Br)c1O	1	54*	-1	nt	-2	2
CCCc1cc2c(=O)n(NC(=O)c3nn(C)cc3[N+](=O)[O-])c(C)nc2s1	-7	10	-6	-2	-3	3
Cc1cc(=O)oc2c3c(cc(OCC(=O)N4CCC[C@H]4C(=O)O)c12)OC(C)(C)CC3	1	26	-3	nt	+	2
COc1ccc(OC)c(NC(=O)c2cc3c(=O)n4ccccc4nc3n2C)c1	-5	6	1	8	-3	-1
Cc1ccc(C=C(NC(=O)c2ccccc2)C(=O)NCCc2ccccn2)o1	nt	nt	nt	5	nt	nt
Cc1cc(C)nc(NS(=O)(=O)c2ccc(N)cc2)n1	2	-1	-2	6	-3	-3
O=C(/C=C/c1ccco1)Nc1cccc(C(=O)Nc2ccccc2C(=O)O)c1	-31	15	-32	3	-3	2
COc1cc(/C=C(\C#N)c2nc3ccccc3[nH]2)ccc1Oc1ccc([N+](=O)[O-])cn1	-18	32*	-2	-3	3	2
O=C1c2ccc3c4c(ccc(c24)C(=O)N1c1cccc(O)c1)CC3	-5	9	-2	-8	3	0
COc1ccccc1/C=C(\NC(=O)c1ccc(OC)c(OC)c1)C(=O)Nc1ccc([N+](=O)[O-])cc1	-25	36*	-1	-3	0	1
COc1ccc(-n2nc3cc(C)c(NC(C)=O)cc3n2)cc1	2	7	-1	5	114*	-2
COc1ccc(SCCN2CCC(NC(=O)OCc3ccccc3)CCC2=O)cc1 (stereo not given)	nt	nt	nt	8	nt	nt
CCCCC(CC)COCCCN=Cc1c(O)[nH]c(=S)[nH]c1=O (stereo not given)	-4	39*	0	-3	1	1
SMILES	Rv3671c protease	GDH-TPI inh	FadD28 FP inh	Mtb hypoxia rep	Mtb FBA inh	UGM FP inh
N#Cc1ccc(-c2cccc3nccn23)cc1	nt	4	-3	nt	178*	nt
O=C(COC(=O)/C=C/c1ccc2c(c1)OCO2)NC1CC1	1	22	0	-9	14	0
COc1ccc(OCC(O)CN2CCC(CN3C(=O)c4cccc5cccc(c45)C3=O)CC2)cc1 (stereo not given)	-6	45*	-5	8	23	2
Cc1ccc(-c2nn(-c3ccccc3)cc2C=NO)cc1	nt	nt	nt	-11	nt	nt
CCN(CC)c1ccc(C(=C2C=CC(=[N+](CC)CC)C=C2)c2ccc(N(CC)CC)cc2)cc1	nt	4	-1	100*	4	nt
NC(=S)N/N=C1\CC(c2ccc3c(c2)OCCO3)Oc2ccc(F)cc21 (stereo not given)	-8	40*	-1	nt	-2	3
CC1(C)OC(C)(C)/C(=C\c2ccc(OCC(N)=O)cc2)C1=O	3	35*	-2	0	-6	2
COc1ccc(/C=C/c2cc(-c3ccc(C)cc3)o[n+]2C)cc1	-2	55*	1	nt	12	0
COc1ccc(C(=O)N/N=C/c2ccc(SC)cc2)cc1	-1	46*	0	nt	-1	-2
Cc1cc(=O)oc2cc3c(cc12)OCO3	-5	20	0	-8	+	-2
Cc1ccc(Cl)cc1-c1ccc(C=Nc2ccc(N3CCOCC3)cc2)o1	-7	33*	-2	-1	1	-1
CC(C)CCN1C(Nc2ccccc2)=NCC1CC(C)C (stereo not given)	nt	nt	nt	5	nt	nt
C#CCOCCOCCOCCNc1nc(N2CCOCC2)nc(N2CCN(C(=O)C(C)n3cc(CCCN=C(N)N)nn3)CC2)n1 (stereo not given)	nt	nt	nt	9	nt	nt
Cc1c(C)c2c(OCC(=O)N[C@@H](CC(C)C)C(=O)O)cc3c(c2oc1=O)CCC(C)(C)O3	nt	18	-1	-5	+	0
CC(=NNC(=O)CSCc1ccc(Cl)cc1)c1ccc(NC(=O)c2ccccc2)cc1	nt	nt	nt	6	nt	nt
[N-]=[N+]=NC1CC(n2ccc(=O)[nH]c2=O)OC1CO (stereo not given)	nt	nt	nt	7	nt	nt
Cc1ccc(N2C(=O)CS/C2=C(\C(Cl)=C(Cl)Cl)[N+](=O)[O-])cc1	3	2	0	10	-2	-1
CC(=O)c1ccc(Nc2c3c(nc4ccccc24)CCCC3)cc1	-12	37*	-2	7	3	0
COc1cc(-c2cc(C(=O)NCc3ccco3)c3ccccc3n2)cc(OC)c1OC	3	14	-3	-3	-2	0
COc1ccc(-c2ccc(OC)cc2)cc1	-6	10	-3	nt	3	-1
CCCCCCCCC1=NCCc2c1[nH]c1ccccc21	-8	1	-12	-6	5	3
O=C(COc1ccc(/C=N/NC(=O)c2ccccc2O)cc1)Nc1ccc([N+](=O)[O-])cc1	5	38*	-6	nt	0	0
C(=NNc1nc(N2CCCCC2)nc(N2CCCCC2)n1)c1c[nH]c2ccccc12	nt	nt	nt	3	nt	nt
Cn1c(N/N=C/c2c[nH]c3ccccc23)nc2ccccc21	13	58*	?	nt	2	0
CCN(CCCNC(=O)c1c(C)cc(=O)oc1C)c1ccccc1	-4	36*	1	14	1	1
CC1CCCC(C)N1C(=O)COC(=O)c1cccnc1Cl (stereo not given)	4	7	-1	34*	1	1
COc1ccc(C(N)=NOC(=O)C=Cc2ccccc2)cc1	nt	nt	nt	-1	nt	nt
Cc1ccc2nc3c(cc(C(=O)NCCc4ccccc4)c(=N)n3CCN3CCOCC3)c(=O)n2c1	-10	3	-16	-2	188*	1
